Assay: compounds binding Alexa647 anti-His antibody – biochemical, small-molecule microarray, 635 nm fluorescence, artefact control for SMM control protein annotation, primary screen (AID 1128);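 further: score merges feature fluorescence with signal-to-noise for each printed compound spot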
Conditions: higher = more signal

SMILES	composite z-score
COCCCNC(=O)[C@@H]1c2ccccc2C(=O)N(C2Cc3ccccc3C2)[C@H]1c1ccc(CO)cc1	3.04
COc1ccc([Si](C)(C)[C@H]2[C@H](CCO)O[C@@]3(C(=O)N(Cc4ccccc4)c4ccc(N5CCOC5=O)cc43)[C@@H]2C)cc1	0.783
C[C@@]12COC[C@]13C=C(Br)[C@H](C2)[C@@]1(CO1)C3=O	0.0359
Nc1cc(Br)ccc1C(=O)O	1.28
COC(=O)[C@@]1(Cc2ccccc2)[C@H]2c3cc(C(=O)N(C)C)n(CCn4cc([N+](=O)[O-])nc4C)c3C[C@H]2CN1C(=O)c1ccccc1	0.735
C=C(/C(=C/C[C@@H](OC(C)=O)c1ccc(CO)o1)c1cc(C(=O)OC)ccc1OC)C(C)C	1.54
CC(C)C(=C=CC[C@H](O)c1cccc(OCCO)c1)CCO	-0.0157
C=CCN1C(=O)[C@]2(O[C@H](CCO)[C@@H]([Si](C)(C)c3ccc(OC)cc3)[C@@H]2C)c2cc(NC(=O)c3ccc(OC)cc3)ccc21	1.17
CC(=O)NCCCC[C@@H]1NC(=O)[C@@H]2C[C@H](C(=O)NCCCCCCN)[C@H](c3cccc(OCCO)c3)N2C1=O	1.86
CN(C)CCCCNC(=O)[C@H]1C[C@H]2C(=O)N[C@@H](CCCC[N+](C)(C)C)C(=O)N2[C@H]1c1ccc(O)cc1	1.12
CC(C)N1CC=CC23O[C@@H]4/C=C\CCCOC(=O)C4[C@H]2C(=O)N(CCCCCCO)[C@@H]3C1=O (stereo not given in full)	1.3
O=C(CS)NCCCCCCNC(=O)[C@@H]1C[C@@H]2C(=O)NCC(=O)N2[C@@H]1c1ccc(O)cc1	2.52
COc1ccc([Si](C)(C)[C@H]2[C@H](CCO)O[C@@]3(C(=O)N(Cc4ccccc4)c4ccc(N5C(=O)c6ccccc6Oc6ccccc65)cc43)[C@@H]2C)cc1	0.814
NC(=O)[C@H]1[C@@H]2C(=O)O[C@@H](c3ccccc3)[C@@H](c3ccccc3)N2[C@@H](c2ccc(O)cc2)[C@]12C(=O)Nc1ccccc12	0.53
[N-]=[N+]=NCc1ccccc1[C@@H]1OC(c2ccc(OCCCO)cc2)=N[C@]1(Cc1ccccc1)C(=O)NCCN1CCOCC1	1.16
O=C1C2C=CC(C(O)c3ccc4c(c3)OCO4)N(Nc3ccccc3)C2C(=O)N1c1ccccc1 (stereo not given)	0.496
O=C(CS)NCCCCCNC(=O)[C@@H]1C[C@@H]2C(=O)N[C@@H](Cc3ccccc3)C(=O)N2[C@@H]1c1cccc(OCCO)c1	0.768
NCCCCCNC(=O)[C@@H]1C[C@@H]2C(=O)N3CCC[C@H]3C(=O)N2[C@@H]1c1ccc(O)cc1	0.509
COc1cc(NN2C(C(O)c3ccccc3)C=CC3C(=O)N(C)C(=O)C32)cc(OC)c1OC (stereo not given)	0.981
CC=CC(O)C1C=CC2C(=O)NC(=O)C2N1Nc1ccccn1 (stereo not given)	1.41
COCCOC(=O)N1C(=O)[C@@]2(c3ccccc31)[C@H](c1ccccc1OCCO)N1[C@H](c3ccccc3)[C@H](c3ccccc3)OC(=O)[C@H]1[C@@H]2C(N)=O	1.93
COc1cc(NN2C(C(O)c3ccc(I)cc3)C=CC3C(=O)N(c4ccccc4)C(=O)C32)cc(OC)c1OC (stereo not given)	2.4
[N-]=[N+]=NCc1ccccc1[C@@H]1OC(c2ccc(OCCCO)cc2)=N[C@]1(Cc1ccccc1N=[N+]=[N-])C(=O)NCCN1CCOCC1	1.37
C=C(/C(=C/C[C@H](OC(=O)c1ccncc1)c1ccccc1OCCO)c1cnc2ccccc2c1)C(C)C	1.23
C=CCNC(=O)[C@@H]1[C@H]2C(=O)O[C@H](c3ccccc3)[C@H](c3ccccc3)N2[C@H](c2ccc(OCCO)cc2)[C@@]12C(=O)N(C(=O)OCCOC)c1ccc(C#CCCO)cc12	0.32
C=C[C@H](C)[C@H](OC(=O)Nc1ccc(OC)cc1)c1ccc(OCCO)cc1	-0.489
COc1ccc(C#Cc2ccc3c(c2)[C@]2(C(=O)N3)[C@H](C(=O)N3CCCCCCC3)[C@H]3C(=O)O[C@H](c4ccccc4)[C@H](c4ccccc4)N3[C@@H]2c2ccc(O)cc2)cc1	1.21
NCCCCCNC(=O)[C@H]1C[C@H]2C(=O)N[C@@H](Cc3ccccc3)C(=O)N2[C@H]1c1ccc(O)cc1	1.61
CC(C)c1ccc(NN2C(C(O)Cc3ccccc3)C=CC3C(=O)N(c4ccccc4)C(=O)C32)cc1 (stereo not given)	0.829
Cc1ccc(S[C@]2(C(=O)NCc3ccccc3)CC(=O)N(Cc3cc(C(F)(F)F)cc(C(F)(F)F)c3)[C@@H]2c2ccc(CO)cc2I)cc1	-1.1

Source: PubChem BioAssay
